Bcl-2 Bim block = inhibitors of Bim-Bcl-2 binding, primary screen, biochemical, multiplexed, human Bcl-2 family | Apoptosis regulator Bcl-2 (Homo sapiens), P10415 | Bead-based flow cytometry, Bim peptide-Bcl-2 binding | inhibition, % at 10 µM | 190,000 compounds, 0.06% hits; in the data active = inhibition above about 40%
Bcl-B Bim block = inhibitors of Bim-Bcl-B binding, primary screen, biochemical, multiplexed, human Bcl-2 family. Bcl-2-like protein 10 (Homo sapiens), Q9HD36. bead-based flow cytometry, Bim peptide-Bcl-B binding. inhibition, % at 10 µM. 190,000 compounds, 0.073% hits. AID 951, 2007
Bim-Bcl-W = inhibitors of Bim binding to Bcl-W, primary screen, biochemical, multiplexed, bead-based flow cytometry | Bim peptide-Bcl-W binding | AID 952, 2007 | Bcl-2-like protein 2 (Homo sapiens), Q92843 | inhibition, % at 10 µM | 190,000 compounds, 0.02% hits;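 also: higher means less fluorescent Bim peptide bound to Bcl-W beads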
Bcl-XL Bim block = inhibitors of Bim-Bcl-XL binding, primary screen, biochemical, multiplexed, bead flow cytometry, human Bcl-XL | Bcl-2-like protein 1 (Homo sapiens), Q07817 | Bim peptide-Bcl-XL binding, fluorescence | inhibition, % at 10 µM | 190,000 compounds, 0.04% hits
Bfl-1 Bim block = inhibitors of Bim binding to Bfl-1, primary screen, biochemical, multiplexed, bead-based flow cytometry; Bcl-2-related protein A1 (Homo sapiens), Q16548; Bim-Bfl-1 binding inhibition; inhibition, % at 10 µM; 190,000 compounds, 0.12% hits; AID 1008, 2008
Wee1 stabilizer = Wee1 degradation inhibitors, primary screen, cell-based, HeLa, Wee1K328M-luciferase, luminescence; Wee1-like protein kinase (Homo sapiens), P30291; HeLa Luc-Wee1K328M stability; 100% = proteasome inhibitor MG132 effect; reporter increase, % at 5 µM; 220,000 compounds, 1.2% hits; AID 1321, 2008;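 active = activation above the mean of all tested compounds plus 3 SD, set per screening run, cut at about 8.8% in these data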;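 also: cells exposed to compound for 20 h before luminescence read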
Target sequence (P30291 whole entry K328M): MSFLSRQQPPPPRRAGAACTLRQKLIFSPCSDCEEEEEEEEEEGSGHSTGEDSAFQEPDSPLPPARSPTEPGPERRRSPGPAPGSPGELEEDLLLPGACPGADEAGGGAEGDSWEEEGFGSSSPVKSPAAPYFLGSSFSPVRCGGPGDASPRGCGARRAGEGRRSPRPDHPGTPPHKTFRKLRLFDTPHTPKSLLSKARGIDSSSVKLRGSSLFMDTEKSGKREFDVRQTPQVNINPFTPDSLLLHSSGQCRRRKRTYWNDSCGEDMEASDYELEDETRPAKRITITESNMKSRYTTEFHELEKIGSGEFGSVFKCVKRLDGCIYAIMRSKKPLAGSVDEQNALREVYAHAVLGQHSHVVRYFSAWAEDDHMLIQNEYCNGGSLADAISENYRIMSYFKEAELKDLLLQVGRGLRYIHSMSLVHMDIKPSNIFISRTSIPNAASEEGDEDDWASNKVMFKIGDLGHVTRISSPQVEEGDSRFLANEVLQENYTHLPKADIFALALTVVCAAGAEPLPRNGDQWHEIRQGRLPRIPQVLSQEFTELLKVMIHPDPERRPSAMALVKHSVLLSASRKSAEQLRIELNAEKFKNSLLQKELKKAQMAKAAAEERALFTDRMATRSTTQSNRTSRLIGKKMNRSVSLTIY
Of the large screens only hits and unclear results are named; the others gave an inactive call. Sampled rows, rich in hits. Any-hit rate of the full collection: about 1.4%. Rule as the data show it, unless noted: active = inhibition above about 40%.

CCN1C(=O)/C(=C/C=C2\C=CN(CC)c3ccccc32)SC1=S	Bfl-1 Bim block 50
CCOC(=O)C(C(=O)OCC)c1cc(Br)c2noc3c2c1C(=O)c1ccccc1-3	Bim-Bcl-W 43, Bfl-1 Bim block 43
Cc1nnc(NC(=O)c2ccc3c(c2)OCO3)s1	Wee1 stabilizer 11
Cc1onc(-c2ccccc2)c1-c1ccnn1S(=O)(=O)c1ccc(Cl)cc1	Wee1 stabilizer 10 (no result: Bcl-2 Bim block, Bcl-B Bim block, Bim-Bcl-W, Bcl-XL Bim block, Bfl-1 Bim block)
CCOC(=O)c1c(C)n(C)c2ccc(OC)c(NC(=O)CCN3CCC(Cc4ccccc4)CC3)c12	none (no result: Bcl-2 Bim block, Bcl-B Bim block, Bim-Bcl-W, Bcl-XL Bim block, Bfl-1 Bim block)
C/C(CCc1ccccc1)=N/NC(=O)C(=O)NCc1ccccc1	none
COc1cccc(C(=O)/C=C2\Sc3ccccc3N2C)c1	none
COc1ccc(NC(=O)CCC(=O)NCCO)cc1	none
CN1CCN(C2=C(Cl)C(=O)C(c3cnc(N4CCCCC4)s3)=C(Cl)C2=O)CC1	Bcl-2 Bim block 44, Bcl-B Bim block 58, Bfl-1 Bim block 54
COc1ccccc1/C=C(\NC(=O)c1ccc(OC)c(OC)c1)C(=O)Nc1cc([N+](=O)[O-])ccc1C	Wee1 stabilizer 10
CCOC(=O)C1=C(C)C2C3C(=O)N(c4cc(C)ccc4C)C(=O)C3C1(C)C1C(=O)N(c3cc(C)ccc3C)C(=O)C21 (stereo not drawn)	Wee1 stabilizer 9.1
O=C(CCCSc1nc2ccccc2[nH]1)NC1CCCCC1	Wee1 stabilizer 9.4
C/C(=N\NC(=O)COc1ccc(C(C)(C)C)cc1)c1ccc2c(c1)OCCO2	Bcl-2 Bim block 85, Bcl-B Bim block 88, Bim-Bcl-W 48
Cc1cc(C)c(OCC(=O)Nc2ccccc2N2CCOCC2)c(C)c1	none
Cc1ccc(-n2[nH]c(C)c(CCC#N)c2=O)cc1	none
O=S(=O)(c1ccccc1)N1N=C(c2ccccc2)CC1c1ccccc1 (stereo not drawn)	none
COC(=O)c1ccc(NC(=O)C2CCN(S(C)(=O)=O)CC2)cc1	Wee1 stabilizer 11
CCN1CCN(c2oc(COc3ccc(Cl)cc3)nc2C#N)CC1	Wee1 stabilizer 9.1 (no result: Bcl-2 Bim block, Bcl-B Bim block, Bim-Bcl-W, Bcl-XL Bim block, Bfl-1 Bim block)
O=C(CC12CC3CC(CC(C3)C1)C2)N1CCCC1	none
COc1cccc(NC(=O)Nc2cccnc2)c1	none
CSc1n[nH]c2nc3c(c(=O)n12)C1(CCCC1)Cc1ccccc1-3	Bcl-XL Bim block 40, Bfl-1 Bim block 44
Cn1cc2cc(NC(N)=S)ccc2n1	none
COc1ccccc1OCCn1c(=O)sc2ccccc21	none
CS(=O)(=O)c1cnc2c(S(=O)(=O)c3ccccc3)cnn2c1N	Wee1 stabilizer 8.8
O=C1COc2ccc(C(=O)COC(=O)Cc3ccsc3)cc2N1	Wee1 stabilizer 10
CCC(C)(C(=O)NC1CCCC1)N(C(=O)CC1NC(=O)NC1=O)c1c(C)n(C)n(-c2ccccc2)c1=O (stereo not drawn)	none
O=C(CNC(=O)c1ccco1)OCc1cccc(Cl)c1	Wee1 stabilizer 9.4
COCCCNCCCOc1ccc(C(C)(C)c2ccccc2)cc1	none
CCOC(=O)C(=CNc1ccc(Oc2cccnc2)nc1)C(=O)OCC	Wee1 stabilizer 9.9 (no result: Bcl-2 Bim block, Bcl-B Bim block, Bim-Bcl-W, Bcl-XL Bim block, Bfl-1 Bim block)
CCN(CC)S(=O)(=O)c1cc(C(=O)Nc2cccnc2Cl)ccc1Cl	none
O=S(=O)(c1ccccc1)N1CCN=C1SCc1ccccc1	none
CC(=O)C1=C(c2cccc([N+](=O)[O-])c2)N(C(C)=O)n2c(C)nnc2S1	Wee1 stabilizer 10.0
Oc1ccccc1/C=N/n1cnn(Cc2ccccc2Cl)c1=S	none
Cc1ccccc1NC(=O)c1sc(NC(=O)COc2ccccc2)c(C#N)c1C	none
NC(=O)COC(=O)c1ccccc1SCC(=O)NC1CCCCCC1	none
CCOC(=O)c1ccc(NC(=O)COc2ccc(CNC3CCCCC3)cc2OC)cc1	none
CCN(c1ccccc1)S(=O)(=O)c1cc(NC(=O)CSc2n[nH]c(=O)[nH]c2=O)ccc1Cl	Wee1 stabilizer 9.2 (no result: Bcl-2 Bim block, Bcl-B Bim block, Bim-Bcl-W, Bcl-XL Bim block, Bfl-1 Bim block)
c1ccc(Nc2cccc(Nc3ccccc3)n2)cc1	Bim-Bcl-W 47, Bfl-1 Bim block 68
CCCN1C=CC(=C/C=C(\C#N)C(=O)OCC)C=C1	Wee1 stabilizer 12
CCOc1ccccc1NC(=O)CN(c1ccc(OC)cc1OC)S(=O)(=O)c1ccccc1[N+](=O)[O-]	none
O=C(CC1S/C(=N/N=C/c2c[nH]c3ccc(OCc4ccccc4)cc23)NC1=O)Nc1ccccc1 (stereo not drawn)	Wee1 stabilizer 8.9
CC(COc1ccccc1)N1CCC(CO)(CCc2ccccc2)CC1 (stereo not drawn)	none
O=C(Cc1ccc(Cl)cc1Cl)Nc1cccc(S(=O)(=O)Nc2ccccc2F)c1	none
CC(NC(=O)c1cnccn1)c1ccc(S(N)(=O)=O)cc1 (stereo not drawn)	none (no result: Bcl-2 Bim block, Bcl-B Bim block, Bim-Bcl-W, Bcl-XL Bim block, Bfl-1 Bim block)
CCC(CC)C(=O)Nc1cccc(C(=O)c2ccccc2)c1	Wee1 stabilizer 9.4
CCOn1c(SCC)nc2ccccc2c1=O	none
C/C(CC(=O)Nc1ccc(N(C)C)cc1)=N\NC(=O)C(=O)NCc1ccccc1	Wee1 stabilizer 9.9
CN(C)S(=O)(=O)c1cccc(-c2nn(-c3ccccc3)cc2/C=C2\SC(=S)NC2=O)c1	Bcl-B Bim block 55, Bcl-XL Bim block 43, Bfl-1 Bim block 41
COC(=O)c1cn(NC(=O)/C=C/c2cc(OC)ccc2OC)c(=O)c2ccccc12	none
Oc1ccccc1-n1c(-c2ccccc2)ccc1-c1ccccc1	none (no result: Bcl-2 Bim block, Bcl-B Bim block, Bim-Bcl-W, Bcl-XL Bim block, Bfl-1 Bim block)
O=C(C1CCC(Cn2c(=S)[nH]c3ccccc3c2=O)CC1)N1CCN(c2ccccc2)CC1 (stereo not drawn)	none (no result: Bcl-2 Bim block, Bcl-B Bim block, Bim-Bcl-W, Bcl-XL Bim block, Bfl-1 Bim block)
O=C(Cn1cnc2c(nnn2-c2ccccc2)c1=O)N1CCOCC1	none
N=C1C(c2nc3ccccc3s2)=C(O)CN1Cc1ccccc1	Bcl-2 Bim block 85, Bcl-B Bim block 83, Bfl-1 Bim block 68
CSc1ccccc1NC(=O)CN1CC(C)OC(C)C1 (stereo not drawn)	none
N#Cc1nc(COc2ccc(Cl)cc2)oc1N1CCN(Cc2ccccc2)CC1	none
O=C(c1ccccc1)N1CCN(c2ccc([N+](=O)[O-])c(NCC3CCCO3)c2)CC1 (stereo not drawn)	Wee1 stabilizer 11
CCCCNS(=O)(=O)c1ccc2nc(-c3cccnc3)cc(C(=O)NC(C)CC)c2c1 (stereo not drawn)	none
COc1ccc(/C=N/NC(=O)CN(C2=NS(=O)(=O)c3ccccc32)c2ccccc2)cc1OC	none
O=C(CNC(=O)c1ccco1)NCC(=O)OCc1ccccc1Br	Bcl-2 Bim block 89 (no result: Bcl-B Bim block, Bfl-1 Bim block)
O=C(NC1=NCCCCC1)c1cccc2ccccc12	none

Bioassay records deposited in PubChem by several laboratories.
